Active and inactive are the calls of the source. The calls were made as follows: active = hit-call score of the fitted dose curve at least 0.9, where 1 is the maximum; inactive = score below 0.9.

Heat shock factor protein 1 (Homo sapiens), sequence (Q00613 whole entry, looked up): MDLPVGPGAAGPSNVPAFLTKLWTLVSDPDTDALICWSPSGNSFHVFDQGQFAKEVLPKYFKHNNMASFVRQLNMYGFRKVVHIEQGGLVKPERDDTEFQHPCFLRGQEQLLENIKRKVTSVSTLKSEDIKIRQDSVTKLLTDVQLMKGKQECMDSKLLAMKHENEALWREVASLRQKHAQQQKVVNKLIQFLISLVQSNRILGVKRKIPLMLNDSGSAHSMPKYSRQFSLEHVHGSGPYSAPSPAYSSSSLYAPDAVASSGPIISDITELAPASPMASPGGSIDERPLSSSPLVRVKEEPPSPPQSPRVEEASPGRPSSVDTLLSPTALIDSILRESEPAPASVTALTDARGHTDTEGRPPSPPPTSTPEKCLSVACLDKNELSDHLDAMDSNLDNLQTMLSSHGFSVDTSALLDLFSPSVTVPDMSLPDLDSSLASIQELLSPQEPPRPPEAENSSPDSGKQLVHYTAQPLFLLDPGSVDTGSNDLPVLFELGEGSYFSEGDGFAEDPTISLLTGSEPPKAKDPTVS

For one assay, the target named is Heat shock factor protein 1 (Homo sapiens) (UniProt Q00613). Description: ATG_HSE_CIS: Attagene CIS-FACTORIAL HepG2 Assay for human Heat Shock Transcription Factor 1 (HSE) (AID 2282953). As to conditions: HepG2 HSE cis-reporter, Attagene RNA transcription; actives raise or lower the signal. An outline of the steps:
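Using HepG2 with transfected cis-driven reporter constructs, compound effects on endogenous factor activity are scored as reporter mRNA change at 24 h. Detection: RT-PCR, HpaI digestion, capillary electrophoresis; bidirectional fitting to DMSO.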
Consider `CC1=CC(=O)c2ccccc2C1=O`, for which the compound was classed as inactive.
Turning to `CC(C)(C)C1CCCCC1O` (centres undefined), the compound was called inactive.
Same read-out and setting: to `CC(C)CCOCCC(C)C` belongs “inactive”; to `CCCCCCCCCCCCCC[n+]1ccccc1`, “inactive”.
The same measure, in the same setting: as for `CCCCCCCC(OC)OC`, the entry is “inactive”; as for `O=CC(F)(F)C(F)(F)C(F)(F)C(F)F`, “inactive”.
On the same count and under the same terms, to `CCCCCCCCCCCCCCC` belongs “inactive”.
For the compound `O=C1OC(=O)C(F)(F)C1(F)F`, the outcome was inactive.
As to `COCN(COC)c1nc(N(COC)COC)nc(N(COC)COC)n1`, the call was inactive.
Same read-out and setting: as for `CC(=O)Nc1ccc(S(N)(=O)=O)cc1`, the entry is “inactive”.
On to `CCCCCCCCCCCC(=O)NCCCN(C)C`, for which the concentration at half-maximal activity (AC50) (commonly the concentration at which the activity in the assay is half-maximal) was 17.5 µM (active).
Take `C=CC(C)(CCC=C(C)C)OC(C)=O` (centres undefined): the call was inactive.
In the case of `O=C(OC(=O)C(F)(F)C(F)(F)F)C(F)(F)C(F)(F)F`, the call was inactive.
The same measure, in the same setting: to `C[N+](C)(CCCNS(=O)(=O)CCC(F)(F)C(F)(F)C(F)(F)C(F)(F)C(F)(F)C(F)(F)F)CC(=O)[O-]` belongs “inactive”; to `CCOC(=O)CN[C@@H](C(=O)N1CC[C@H]1C(=O)NCc1ccc(/C(N)=N/O)cc1)C1CCCCC1`, “inactive”; to `CC(O)COc1ccccc1` (centres undefined), “inactive”.
Same read-out and setting: to `CCC(C)c1ccccc1O` (centres undefined) belongs “inactive”.
For `C/C=C/C(=O)C1=C(C)CCCC1(C)C`, the half-maximal activity concentration (AC50) is 63.7 µM (active).
Consider `O=C(NCc1ncc(C(F)(F)F)cc1Cl)c1c(Cl)cccc1Cl`, for which the compound was classed as inactive.
On to `CCCCCC(C)OC(=O)COc1ccc(Cl)c2cccnc12` (centres undefined), for which the compound was called inactive.
The same measure, in the same setting: as for `O=S(=O)(O)C(F)(F)C(F)(F)C(F)(F)C(F)(F)C(F)(F)C(F)(F)C(F)(F)C(F)(F)C(F)(F)C(F)(F)F`, the entry is “inactive”; as for `c1cc2cccc3c4cccc5cccc(c(c1)c23)c54`, “inactive”; as for `CCCCC(CC)C(=O)OCCOCCOCCOCCOC(=O)C(CC)CCCC` (centres undefined), “inactive”.
With `CCCCCCCCCCCCOC(=O)c1cc(O)c(O)c(O)c1`, the AC50 was 8.12 µM (active).
For the compound `CCOC(C)=O`, the compound was classed as inactive.
Same read-out and setting: as for `Cc1ccccc1OCC(=O)O`, the entry is “inactive”.
Regarding `NCc1cccc(CN)c1`, the result was inactive.
Still for that read-out and setting: to `CC(C)(C)c1ccc(CCC=O)cc1` belongs “inactive”.
Turning to `CC(=O)CC(C)C`, the compound was classed as inactive.
As to `NNc1nc(-c2ccc([N+](=O)[O-])cc2)cs1`, the AC50 is 51.3 µM (active).
With `OCC(F)(F)C(F)(F)C(F)(F)C(F)(F)C(F)(F)C(F)(F)C(F)(F)C(F)(F)C(F)(F)C(F)(F)C(F)(F)F`, the compound was called inactive.
Still for that read-out and setting: to `COC(=O)C(F)(F)C(F)(F)C(F)(F)F` belongs “inactive”; to `CCOC=O`, “inactive”.
Same read-out and setting: as for `CCCCCCCCCCCC[N+](C)(C)CCCCCCCCCCCC`, the entry is “inactive”; as for `CCCCCCCCCC=CCC1CC(=O)OC1=O` (centres undefined), “inactive”; as for `FC(F)(F)C(F)(F)C(F)(F)Br`, “inactive”.
Still for that read-out and setting: as for `Oc1cccc2c(O)cccc12`, the entry is “inactive”.

System in the next assay: not listed separately
Put plainly: ATG_MRE_CIS: Attagene CIS-FACTORIAL HepG2 Assay for human Metal Responsive Element (MRE) (AID 2282954). As to conditions: HepG2 MRE cis-reporter transcription, Attagene multiplex; actives raise or lower the signal. In outline:
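Fluorescent reporter fragments separated by capillary electrophoresis give mRNA induction for the MRE unit after 24 h treatment of transfected HepG2 cells. Endogenous transcription-factor activity is read; DMSO serves as negative control and baseline.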
Turning to `CC1=CC(=O)c2ccccc2C1=O`, the compound was classed as inactive.
The same measure, in the same setting: to `CC(C)(C)C1CCCCC1O` (centres undefined) belongs “inactive”.
The same measure, in the same setting: as for `CC(C)CCOCCC(C)C`, the entry is “inactive”; as for `CCCCCCCCCCCCCC[n+]1ccccc1`, “inactive”; as for `CCCCCCCC(OC)OC`, “inactive”.
On the same count and under the same terms, to `O=CC(F)(F)C(F)(F)C(F)(F)C(F)F` belongs “inactive”.
Turning to `CCCCCCCCCCCCCCC`, the compound was called inactive.
On the same count and under the same terms, as for `O=C1OC(=O)C(F)(F)C1(F)F`, the entry is “inactive”; as for `COCN(COC)c1nc(N(COC)COC)nc(N(COC)COC)n1`, “inactive”.
The same measure, in the same setting: as for `CC(=O)Nc1ccc(S(N)(=O)=O)cc1`, the entry is “inactive”.
Take `CCCCCCCCCCCC(=O)NCCCN(C)C`: the half-maximal activity concentration (AC50) was 19.8 µM (active).
As for `C=CC(C)(CCC=C(C)C)OC(C)=O` (centres undefined), the outcome was inactive.
On the same count and under the same terms, to `O=C(OC(=O)C(F)(F)C(F)(F)F)C(F)(F)C(F)(F)F` belongs “inactive”; to `C[N+](C)(CCCNS(=O)(=O)CCC(F)(F)C(F)(F)C(F)(F)C(F)(F)C(F)(F)C(F)(F)F)CC(=O)[O-]`, “inactive”.
On the same count and under the same terms, to `CCOC(=O)CN[C@@H](C(=O)N1CC[C@H]1C(=O)NCc1ccc(/C(N)=N/O)cc1)C1CCCCC1` belongs “inactive”; to `CC(O)COc1ccccc1` (centres undefined), “inactive”.
The same measure, in the same setting: to `CCC(C)c1ccccc1O` (centres undefined) belongs “inactive”.
Turning to `C/C=C/C(=O)C1=C(C)CCCC1(C)C`, the AC50 is 36.5 µM (active).
`O=C(NCc1ncc(C(F)(F)F)cc1Cl)c1c(Cl)cccc1Cl`: the result was inactive.
As for `CCCCCC(C)OC(=O)COc1ccc(Cl)c2cccnc12` (centres undefined), the compound was called inactive.
Same read-out and setting: to `O=S(=O)(O)C(F)(F)C(F)(F)C(F)(F)C(F)(F)C(F)(F)C(F)(F)C(F)(F)C(F)(F)C(F)(F)C(F)(F)F` belongs “inactive”; to `c1cc2cccc3c4cccc5cccc(c(c1)c23)c54`, “inactive”.
Take `CCCCC(CC)C(=O)OCCOCCOCCOCCOC(=O)C(CC)CCCC` (centres undefined): the outcome was inactive.
For the compound `CCCCCCCCCCCCOC(=O)c1cc(O)c(O)c(O)c1`, the concentration at half-maximal activity (AC50) was 18.5 µM (active).
Turning to `CCOC(C)=O`, the compound was called inactive.
On the same count and under the same terms, as for `Cc1ccccc1OCC(=O)O`, the entry is “inactive”.
For the compound `NCc1cccc(CN)c1`, the result was inactive.
Still for that read-out and setting: to `CC(C)(C)c1ccc(CCC=O)cc1` belongs “inactive”; to `CC(=O)CC(C)C`, “inactive”.
As for `NNc1nc(-c2ccc([N+](=O)[O-])cc2)cs1`, the outcome was inactive.
Same read-out and setting: as for `OCC(F)(F)C(F)(F)C(F)(F)C(F)(F)C(F)(F)C(F)(F)C(F)(F)C(F)(F)C(F)(F)C(F)(F)C(F)(F)F`, the entry is “inactive”; as for `COC(=O)C(F)(F)C(F)(F)C(F)(F)F`, “inactive”.
Same read-out and setting: as for `CCOC=O`, the entry is “inactive”.
For `CCCCCCCCCCCC[N+](C)(C)CCCCCCCCCCCC`, the AC50 was 4.84 µM (active).
As for `CCCCCCCCCC=CCC1CC(=O)OC1=O` (centres undefined), the call was inactive.
The same measure, in the same setting: as for `FC(F)(F)C(F)(F)C(F)(F)Br`, the entry is “inactive”.
The same measure, in the same setting: as for `Oc1cccc2c(O)cccc12`, the entry is “inactive”.

Source of the values: PubChem BioAssay (EPA / NIEHS).
